An excerpt weighted towards active compounds, which were near 2.4% of everything screened.
D2 PAM-1: HTS Assay for Positive Allosteric Modulators of the Human D2 Dopamine Receptor: Primary Screen for Potentiators | 0.34% of 340,000 active | D(2) dopamine receptor (Homo sapiens), P14416 | HEK293 T-REx D2, calcium flux, EC20 dopamine potentiation | AID 485347, 2010 | potentiation, % at 10 µM;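 active = potentiation over 3 SD above the plate norm, cut at about 30% in these data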; note: 0% is about no effect
Target sequence (P14416 whole entry, looked up): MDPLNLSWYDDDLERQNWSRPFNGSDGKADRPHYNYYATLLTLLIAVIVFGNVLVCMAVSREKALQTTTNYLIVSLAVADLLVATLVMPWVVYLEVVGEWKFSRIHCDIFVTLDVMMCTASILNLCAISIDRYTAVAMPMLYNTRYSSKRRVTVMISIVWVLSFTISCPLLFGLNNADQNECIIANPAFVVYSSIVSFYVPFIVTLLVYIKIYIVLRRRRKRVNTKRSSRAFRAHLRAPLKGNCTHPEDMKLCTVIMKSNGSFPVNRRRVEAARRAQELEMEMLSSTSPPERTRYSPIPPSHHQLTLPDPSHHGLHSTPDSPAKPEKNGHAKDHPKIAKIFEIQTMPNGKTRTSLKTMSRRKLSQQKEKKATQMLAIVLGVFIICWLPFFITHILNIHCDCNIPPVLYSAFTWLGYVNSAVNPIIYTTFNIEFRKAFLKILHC
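Tetracycline-induced Hek293 Trex D2 cells, force-coupled to calcium, loaded with no-wash calcium dye. Compound added with 180 s kinetic read for agonism, then EC20 dopamine and a further 180 s read for potentiation.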
D2 antagonist: HTS Assay for Allosteric Antagonists of the Human D2 Dopamine Receptor: Primary Screen for Antagonists. inhibition, % at 10 µM. D(2) dopamine receptor (Homo sapiens), P14416. AID 485344, 2010. HEK293 TREx D2 cells, calcium flux, dopamine EC80. 2% of 340,000 active; in the data active = inhibition above about 30%; inactive = below that, where a call was filed; note: 0% is about no effect
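Calcium mobilization kinetics were recorded at 1 s intervals in tetracycline-induced HEK293 T-REx D2 cells, first for 180 s after compound addition and then 180 s after EC80 dopamine.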
D2 PAM-2: Beta-Arrestin HTS for Positive Allosteric Modulators of the Human D2 Dopamine Receptor: Potentiators | DiscoveRx D2 beta-arrestin cells, luminescence, 90 min; 100% = 57 uM dopamine signal | potentiation, % (concentration not given with the values) | 0.23% of 360,000 active | D(2) dopamine receptor (Homo sapiens), P14416; in the data active = potentiation above about 50%
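PathHunter D2 cells, attached overnight at 37 deg C, received compound in DMSO plus dopamine at EC20 (50 nM final) for 90 min at 37 deg C. Beta-arrestin recruitment was read as luminescence after 1 h with detection reagent at ambient temperature.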
B2AR arrestin: qHTS assay of beta-arrestin-biased ligands of beta2-adrenergic receptor | beta-arrestin recruitment to beta2AR, cell-based reporter | 0.02% of 330,000 active | Potency, µM (series often up to 46.1 µM), inactives show at the top dose activation, most hits filed as activators | AID 492947, 2010; active = well fitted activation curve with a large enough effect;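 note: potency is the fitted concentration of half-maximal effect; 0% = DMSO controls and full agonism = EC100 isoproterenol or metaproterenol; nearly all actives have a fitted effect of over 65% in size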
D2 ag-1: HTS Assay for Allosteric Agonists of the Human D2 Dopamine Receptor: Primary Screen for Agonists; HEK293 T-REx D2 cells, calcium flux agonist mode; activation, % at 2 µM; 0.53% of 340,000 active;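 active = activation over 3 SD above normal in the single-dose calcium agonist read, cut at about 30% in these data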; note: 0% is about no effect
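HEK293 Trex D2 cells, tetracycline-induced, o/n 30 C 5% CO2; no-wash Ca dye, RT 30–90 min; 10-cycle baseline, 23 nl cpd added, kinetic Ca read 180 s; agonist hits = positive Ca response.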
D2 ag-2: Beta-Arrestin HTS for Positive Allosteric Modulators of the Human D2 Dopamine Receptor: Agonists. 0.084% of 360,000 active. DiscoveRx PathHunter D2 beta-arrestin, luminescence, 90 min; 100% = 57 uM dopamine signal. activation, % (no concentration beside the values). D(2) dopamine receptor (Homo sapiens), P14416. AID 624465, 2012; in the data active = activation above about 40%
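DiscoveRx PathHunter D2 beta-arrestin cells (2,100/well) attached overnight, then compound-stimulated 90 min at 37 C in HBSS/10 mM HEPES/0.1% Tween-20 buffer; beta-galactosidase complementation read by luminescence after 1 h at ambient temperature. Dopamine 57 uM final (EC100) as control.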
Numbers without * were called inactive; . = no result given.

SMILES	D2 PAM-1	D2 antagonist	D2 PAM-2	B2AR arrestin	D2 ag-1	D2 ag-2
CN(C)CCNc1ncnc2oc(-c3ccccc3)c(-c3ccccc3)c12	-11	-3	-16	0%	0	-8
COc1cccc(NC(=O)Cn2c(CCC(=O)O)ccc2-c2ccccc2)c1	34*	4	-6	0%	1	-4
COc1ccc(NC(=O)C2CCN(C(=O)N3CCOc4ccccc43)CC2)cc1	10	.	.	.	-1	.
FC(F)(F)c1ccc(C2[C@H]3CN(Cc4ccc(-c5ccccc5)cc4)[C@H](c4ccccc4)C34CC2(c2ccccc2)C4)cc1 (stereo partly drawn)	7	35*	-1	-1%	0	0
COc1cc(C(=O)ON=C2C3CC4CC(C3)CC2C4)cc(OC)c1OC	3	-16	18	0%	-1	45*
NC(=O)CSc1nc(O)cc(=O)n1-c1ccccc1	-11	-5	-1	0%	1	-2
Cc1csc2nc(CSc3nc4ccccc4o3)c(Br)n12	36*	-4	9	0%	0	-1
CNC(=S)N(CCc1c(C)[nH]c2ccc(F)cc12)Cc1cccnc1	31*	-11	-11	1%	0	6
CNc1ccc2c3c(cccc13)C(=O)N(C)C2=O	-17	72*	18	0%	128*	5
Cn1cccc1/C=N/n1c(-c2ccco2)n[nH]c1=S	-1	4	-1	0%	1	-1
Cc1cc(C)c2[nH]c(=O)c(CN(Cc3ccco3)C(=O)c3cccs3)cc2c1	.	.	.	0%	.	.
Cc1cccc(OCC(=O)NC(Cc2c[nH]c3ccccc23)C(=O)O)c1C (stereo not drawn)	7	8	-3	0%	0	1
CN(C)CCC=C1c2ccccc2CCc2ccccc21	-29	64*	-36	2%	0	-4
NC(=O)c1cc([N+](=O)[O-])ccc1N1CCN(Cc2ccccc2)CC1	-3	-10	-11	0%	-1	8
COc1ccc2c(C(=O)CN3CCN(c4ccccc4)CC3)c[nH]c2c1	-15	41*	-14	0%	56*	10
CCOC(=O)Cn1ncc(-c2ccccc2)c1N	-6	57*	20	-2%	0	-2
O=C(c1ccc(-c2ccccc2)cc1)C1CCCN(Cc2ccncc2)C1 (stereo not drawn)	-38	75*	-16	0%	0	5
CCCc1cc(N2CCCC(C(=O)NCc3ccc4c(c3)OCO4)C2)n2ncnc2n1 (stereo not drawn)	36*	4	6	0%	-1	4
COc1cccc(N2CCN(c3ncnc4c3[nH]c3ccc(F)cc34)CC2C)c1 (stereo not drawn)	-2	-1	52*	0%	3	10
CC(=O)N1Cc2ccccc2C(C)CC12CCCC2 (stereo not drawn)	-3	31*	0	-1%	-1	-5
Clc1c(Cl)c(Cl)c2n[nH]nc2c1Cl	1	38*	-5	2%	5	-5
CN(C(=O)COC(=O)c1cc(F)c(F)cc1Cl)c1ccccc1	-1	32*	-5	0%	-1	3
CCc1cccc(C)c1NC(=O)c1ccc(CN2CCc3ccccc3C2)cc1	-27	55*	-35	0%	-1	-2
N#Cc1c(NCCN)nc(NCc2ccccc2)c2c1CCN(Cc1ccccc1)C2	.	.	2	-1%	.	-1
CCc1cc2c(N[C@@H](Cc3c[nH]c4ccccc34)C(=O)O)ncnc2s1	8	21	2	-1%	0	-2

Screening data (PubChem)
